This is an account of results in PubChem BioAssay (NCI).

Among the test systems are SR leukemia; RPMI-8226 leukemia; OVCAR-8 ovarian; OVCAR-5 ovarian; OVCAR-4 ovarian; SK-OV-3 ovarian; IGROV1 ovarian; OVCAR-3 ovarian; HS 578T breast; NCI/ADR-RES ovarian; T-47D breast; BT-549 breast; MDA-MB-435 melanoma; SW-620 colon; MCF7 breast; HCT-116 colon; HCC-2998 colon; KM12 colon.
What all share (assay): NCI-60 one-dose screen, 48 h (100 = growth as untreated, 0 = no growth, -100 = all killed)
Common to all, as to conditions: 10 µM unless noted

Compounds without any hit were thinned out: in the full panel of roughly 83,000, 20% have a hit.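 Cells were grown in 96-well plates and exposed to the test compound at a single concentration for 48 hours; results are reported as percent growth, with values below 10 considered active.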 Unmarked numbers belong to inactive results. Active and inactive are the calls of the source.

Take `CO[C@]12C=C/C(=C(/C(=O)OCc3cccnc3)C(=O)CCCCCCCC[C@]3(OC)C=C/C(=C(/C(=O)OCc4cccnc4)C(=O)CCCCCCCC1)O3)O2`: the growth is -20.7% (active) in the test with SR leukemia; -30.4% (active) with RPMI-8226 leukemia; 7.77% (active) in the test on OVCAR-8 ovarian; -52.1% (active) in the test on OVCAR-5 ovarian; -65.6% (active) in the test with OVCAR-4 ovarian; -0.89% (active) with SK-OV-3 ovarian. In addition, the growth is -66.7% (active) with IGROV1 ovarian; -95.5% (active) with OVCAR-3 ovarian; 30.6% in the test with HS 578T breast; -23.9% (active) in the test on NCI/ADR-RES ovarian; -17.2% (active) with T-47D breast; -67.8% (active) in the test on BT-549 breast. The growth in the test on MDA-MB-435 melanoma is -42.4% (active); in the test on SW-620 colon, -33.3% (active); in the test on MCF7 breast it was -56.3% (active); in the test on HCT-116 colon, -86% (active); in the test with HCC-2998 colon, -90.6% (active); with KM12 colon, -86.5% (active).

Consider `Oc1ccc(C(c2ccc(O)cc2)c2ccc(Cl)cn2)cc1`, for which the growth in the test with SR leukemia is 90%; in the test on RPMI-8226 leukemia, 98.2%; in the test with OVCAR-8 ovarian, -11.1% (active); with OVCAR-5 ovarian it was 72.7%; in the test with OVCAR-4 ovarian it was -14.8% (active); with SK-OV-3 ovarian it was 86.8%. Moreover, the growth is 28.9% in the test on IGROV1 ovarian; -34.5% (active) with OVCAR-3 ovarian; -29.9% (active) in the test on HS 578T breast; -36.1% (active) with NCI/ADR-RES ovarian; -34.4% (active) in the test with T-47D breast; -30.1% (active) in the test on BT-549 breast. Further, the growth was 101% with MDA-MB-435 melanoma; 106% in the test on SW-620 colon; -17.3% (active) with MCF7 breast; 27.6% in the test on HCT-116 colon; 1.05% (active) with HCC-2998 colon; 20.8% in the test on KM12 colon.

Turning to `COCCNC(=O)Cc1cc(-c2ccc(Cl)cc2)n(-c2ccccc2)c1C`, the growth with SR leukemia was 61.9%; in the test with RPMI-8226 leukemia, 63%; with OVCAR-8 ovarian, 85.8%; in the test with OVCAR-5 ovarian it was 90%; with OVCAR-4 ovarian, 67.1%; in the test on SK-OV-3 ovarian it was 95%. Also, the growth with IGROV1 ovarian was 88.6%; with OVCAR-3 ovarian, 116%; in the test with HS 578T breast it was 107%; in the test on NCI/ADR-RES ovarian, 86.1%; in the test with T-47D breast it was 56.3%; with BT-549 breast, 83.5%. Besides, the growth was 93.7% with MDA-MB-435 melanoma; 94.9% in the test on SW-620 colon; 88.6% in the test with MCF7 breast; 80.4% in the test with HCT-116 colon; 99.3% in the test on HCC-2998 colon; 91.7% in the test on KM12 colon.

As for `COc1cccc(/C=C/C(=O)/C=C(/C=C/c2cccc(OC)c2OC)OB(F)F)c1OC`, the growth in the test with SR leukemia is 15.2%; with RPMI-8226 leukemia, 23.6%; with OVCAR-8 ovarian, 16.7%; in the test on OVCAR-5 ovarian it was 64%; with OVCAR-4 ovarian, 50.7%; in the test with SK-OV-3 ovarian it was 97%. In addition, the growth with IGROV1 ovarian is 33.7%; in the test with OVCAR-3 ovarian it was 10.8%; with HS 578T breast, 38.3%; with NCI/ADR-RES ovarian it was 19.6%; in the test on T-47D breast, 41.2%; with BT-549 breast, 48%. Moreover, the growth in the test with MDA-MB-435 melanoma was 14.8%; in the test with SW-620 colon it was 16.4%; with MCF7 breast, 26.8%; in the test with HCT-116 colon it was 8.38% (active); in the test on HCC-2998 colon, 121%; in the test on KM12 colon it was 86.5%.

Consider `COc1ccc(/C=C2/CCc3cc4ccc(OC)cc4[o+]c32)c(O)c1`, for which the growth in the test with SR leukemia was -2.1% (active); with RPMI-8226 leukemia, 14.1%; with OVCAR-8 ovarian, 42.9%; with OVCAR-5 ovarian, 115%; with OVCAR-4 ovarian, 75.9%; with SK-OV-3 ovarian, 103%. Further, the growth in the test on IGROV1 ovarian was 9.32% (active); in the test with OVCAR-3 ovarian it was 49.8%; in the test on HS 578T breast, 75.3%; in the test with NCI/ADR-RES ovarian it was 53.8%; in the test on T-47D breast it was 67.2%; in the test with BT-549 breast, 96.2%. Also, the growth is 2.85% (active) in the test on MDA-MB-435 melanoma; 11.9% in the test on SW-620 colon; 48.1% in the test on MCF7 breast; -64.1% (active) in the test on HCT-116 colon; 64.3% in the test on HCC-2998 colon; 45.4% in the test with KM12 colon.

In the case of `CC(=O)OCCOc1cc(Cl)c(Cl)cc1Cl`, the growth is 97.2% in the test with SR leukemia; 93.3% with RPMI-8226 leukemia; 103% in the test with OVCAR-8 ovarian; 90.6% with OVCAR-5 ovarian; 108% in the test with OVCAR-4 ovarian; 107% in the test with SK-OV-3 ovarian. Further, the growth in the test with IGROV1 ovarian is 130%; in the test on OVCAR-3 ovarian, 118%; in the test with HS 578T breast it was 103%; in the test with NCI/ADR-RES ovarian it was 105%; with T-47D breast, 101%; with BT-549 breast it was 91.7%. The growth in the test with MDA-MB-435 melanoma was 106%; with SW-620 colon, 104%; in the test on MCF7 breast, 104%; in the test on HCT-116 colon, 102%; in the test with HCC-2998 colon, 97.9%; with KM12 colon, 103%.

Regarding `COc1cc(CNC(=O)CCCC/C=C/C(C)C)ccc1OCc1cn(-c2ccc(C(F)(F)F)cc2)nn1`, the growth with SR leukemia is 70.4%; in the test with RPMI-8226 leukemia, 53.4%; in the test on OVCAR-8 ovarian it was 41.1%; with OVCAR-5 ovarian, 96.6%; in the test with OVCAR-4 ovarian, 98.6%; in the test on SK-OV-3 ovarian, 91.3%. Besides, the growth in the test with IGROV1 ovarian is 58.7%; with OVCAR-3 ovarian it was 107%; with HS 578T breast, 80.4%; in the test with NCI/ADR-RES ovarian, 48.2%; with T-47D breast it was 70.2%; in the test with BT-549 breast, 84.5%. For the same compound, the growth in the test with MDA-MB-435 melanoma was 107%; in the test with SW-620 colon, 41.3%; with MCF7 breast, 75.2%; in the test with HCT-116 colon, 2.97% (active); in the test on HCC-2998 colon it was 94.8%; in the test with KM12 colon, 81.2%.

With `O=C(Nc1ncc(Cc2ccccc2Cl)s1)c1ccc2c(c1)OCCO2`, the growth with SR leukemia is 5.14% (active); in the test on RPMI-8226 leukemia, 19.3%; in the test with OVCAR-8 ovarian, 24.2%; with OVCAR-5 ovarian, 33.2%; in the test on OVCAR-4 ovarian it was 43.5%; in the test on SK-OV-3 ovarian it was 32.5%. For the same compound, the growth in the test with IGROV1 ovarian was 28.4%; in the test with OVCAR-3 ovarian it was -14.4% (active); with HS 578T breast it was 19.8%; with NCI/ADR-RES ovarian it was 14.5%; with T-47D breast, 33.9%; with BT-549 breast, 18.7%. Also, the growth with MDA-MB-435 melanoma was -19.5% (active); in the test with SW-620 colon, 31.9%; in the test with MCF7 breast, 12.4%; in the test with HCT-116 colon, 7.38% (active); in the test with HCC-2998 colon, 19.6%; in the test on KM12 colon, 6.53% (active).
